Rab9 promoter act: qHTS Assay for Rab9 Promoter Activators. Potency, µM (titrated, usually from 9.22 µM), inactives show at the top dose activation, negative = inhibition, actives largely listed as activators. Huh7 Rab9 promoter-luciferase reporter, luminescence, 24 h. hit rate 2.8% among 320,000; note: % of control where 0% means no effect; nearly all actives have a fitted effect of over 60% in size
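Cell-based reporter: Huh7 stable for Rab9 promoter-driven luciferase, plated in reduced-serum medium with 10% FBS at 1500 cells/well, compound-treated 24 h at 37 °C, luminescence read after 10 min reagent.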
ELG1 genotoxic: qHTS screen for small molecules that induce genotoxicity in human embryonic kidney (HEK293T) cells expressing luciferase-tagged ELG1; HEK293T ELG1-luciferase reporter, luminescence, 16 h; Potency, µM (series often up to 46 µM), inactives show top-dose activity change, positive = activation, actives largely listed as activators; hit rate 1.3% among 330,000; note: % of control where 0% means no effect; nearly all actives have a fitted effect of over 60% in size
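HEK293T cells expressing luciferase-tagged ELG1 were exposed to compound or DMSO vehicle for 16 hr at 37 °C and 5% CO2. Luciferase activity was then measured with ONE-Glo after 30 min at room temperature.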
SMN2 splice up: qHTS Assay for Enhancers of SMN2 Splice Variant Expression. HEK293 SMN2-luciferase splicing reporter, luminescence, 30-36 h. Potency, µM (doses to about 46.1 µM), without a hit: at the top dose activity change, positive = activation, most hits filed as activators. hit rate 2.8% among 210,000; note: % of control where 0% means no effect; nearly all actives have a fitted effect of over 55% in size
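qHTS luciferase splicing reporter: luminescence rises when SMN2 exon 7 is included in transfected HEK293 cells. Compound exposure lasted 30-36 h at 37C, with 4.5 mM final sodium butyrate as control, followed by a ONE-Glo read.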
ELG1 repair inh: qHTS screen for small molecules that inhibit ELG1-dependent DNA repair in human embryonic kidney (HEK293T) cells expressing luciferase-tagged ELG1 | Potency, µM (doses to about 46.1 µM), inactives show at the highest dose activity change, negative = inhibition, usual class: inhibitors | hit rate 2.3% among 330,000 | AID 504467, 2011 | HEK293T ELG1-luciferase reporter, luminescence, 16 h; DNA damage induced by 5-fluorouridine; note: % is set by controls: 0 for no effect and ±100 for the full control effect; nearly all actives have a fitted effect of over 55% in size
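5-Fluorouridine DNA damage + compound/DMSO, 2,000 cells/well, 16 h, 37 °C/5% CO2. ONE-Glo, 30 min RT, luminescence. Readout = decrease in reporter signal.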
FLuc counter: qHTS profiling assay for firefly luciferase inhibitor/activator using purifed enzyme and Km concentrations of substrates (counterscreen for miR-21 project); Luciferin 4-monooxygenase (Photinus pyralis), P08659; purified FLuc, Km substrates, luminescence inhibition; Potency, µM (top dose mostly 57.5 µM), without a hit: top-dose activity change, negative = inhibition, hits mostly inhibitors; hit rate 6.9% among 360,000;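 note: plate controls were vehicle for no effect and reference inhibitor for full effect; nearly all actives have a fitted effect of over 55% in size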
Target sequence (P08659 whole entry, looked up): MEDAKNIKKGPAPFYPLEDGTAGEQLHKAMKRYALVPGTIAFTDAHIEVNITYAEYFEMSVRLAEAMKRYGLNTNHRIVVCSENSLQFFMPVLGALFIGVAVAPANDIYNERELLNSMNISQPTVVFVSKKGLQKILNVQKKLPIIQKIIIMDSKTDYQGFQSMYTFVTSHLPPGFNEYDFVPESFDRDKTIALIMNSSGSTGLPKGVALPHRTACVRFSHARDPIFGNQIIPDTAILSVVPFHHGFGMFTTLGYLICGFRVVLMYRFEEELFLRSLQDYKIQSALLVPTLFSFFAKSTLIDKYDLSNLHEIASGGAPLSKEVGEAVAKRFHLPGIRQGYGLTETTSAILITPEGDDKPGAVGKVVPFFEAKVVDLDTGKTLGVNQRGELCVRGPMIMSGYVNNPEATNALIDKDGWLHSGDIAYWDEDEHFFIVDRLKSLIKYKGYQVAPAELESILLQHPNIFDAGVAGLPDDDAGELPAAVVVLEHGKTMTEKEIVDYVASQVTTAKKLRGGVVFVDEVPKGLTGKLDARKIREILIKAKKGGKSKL
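Purified P. pyralis luciferase (10nM final) with 10uM D-luciferin and 10uM ATP (Km levels) in 50mM Tris acetate pH 7.5, 10mM Mg acetate, 0.01% Tween-20, 0.05% BSA; qHTS 6-point titration, ~60 µM downward; luminescence read.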
NPC1 prom act: qHTS Assay for NPC1 Promoter Activators | hit rate 2.4% among 320,000 | Potency, µM (series often up to 9.22 µM), for inactives: top-dose activation, hits mostly activators | Huh7 NPC1 promoter luciferase reporter, 24 h; note: % of control where 0% means no effect; nearly all actives have a fitted effect of over 60% in size
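In 1536-well qHTS, Huh7 cells harboring an NPC1 promoter–luciferase construct received compound for 24 h; activation was quantified by luminescence following luciferase reagent addition.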
Active calls of the source: *; ? = inconclusive; . = no result given; [ ] = another dose, or the depositor's remark. A selection: hits, their analogues and other compounds. The true share with any hit is near 9.3%. Calls come from the whole dose curve; as a rule, active = well fitted curve in the direction sought with a large enough effect; inconclusive = small, poorly fitted or top-dose-only effect, or another doubt; inactive = no such curve, though single readings can be large; an effect the other way counts as inactive or inconclusive. Potency is the fitted concentration of half-maximal effect.

SMILES	Rab9 promoter act	ELG1 genotoxic	SMN2 splice up	ELG1 repair inh	FLuc counter	NPC1 prom act
O=C(NN1CCOCC1)c1cc(-c2ccc(Br)cc2)nc2ccccc12	-4.3%	0.3%	4.9%	-7.4%	?	-2.5%
CC(=O)Nc1ccc(N2C(=O)c3cccc(NC(C)=O)c3C2=O)cc1	-1.4%	0.8%	-0.5%	0.0%	-0.3%	-1.1%
COc1nc(N)c(C#N)c(-c2ccc(N(C)CCC#N)cc2)c1C#N	-1.1%	-7.0%	.	16.4µM*	-1.6%	0.5%
Cc1ccc(-c2cc(C(=O)NCCc3ccccc3)c3ccccc3n2)cc1C	.	.	.	.	8.49µM*	.
O=C(N/N=C/c1ccc(O)cc1O)c1ccncc1	-34.6%	3.6%	.	?	-14.7%	-31.8%
O=C(NCC1CCCO1)/C(=C/c1cn(-c2ccccc2)nc1-c1cccnc1)NC(=O)c1ccccc1 (stereo not given)	2.4%	-11.7%	5.6%	20.6µM*	-6.9%	-0.8%
O=C(O)c1cc(-c2cccs2)nc2ccc(Br)cc12	2.5%	-1.2%	.	-6.3%	19µM*	1.5%
Cn1c(NCc2ccco2)nc2ccccc21	19.7%	?	?	?	?	18.5%
C[C@@H]([C@@H](O)c1ccccc1)N(C)C(=O)C(N)Cc1ccccc1 (stereo not given in full)	0.5%	-1.0%	.	-2.6%	1.1%	-0.4%
O=C(Nc1nnc(-c2cccs2)o1)c1cc(-c2ccccc2)nc2ccccc12	-2.4%	-8.2%	-92.1%	-0.7%	19µM*	-3.4%
Cc1c(C)c2ccc(OCC(=O)Nc3ccccn3)c(C)c2oc1=O	-20.3%	?	.	?	0.0338µM*	-34.3%
COc1ccc(Br)cc1CNC(=O)C1CCCN(S(=O)(=O)N2CC(C)CC(C)C2)C1 (stereo not given)	2.4%	-10.3%	.	7.8%	-0.6%	-8.8%
Cc1ccc(NC(=O)CCSc2ccccn2)cc1	3.16µM*	?	14.1µM*	?	6.01µM*	3.55µM*
CC1CC(C)(C)NC(=S)N1CCCC(=O)Nc1ccc(Br)cc1 (stereo not given)	-8.8%	-2.4%	-11.7%	-7.3%	1.3%	-1.5%
COC(=O)c1cn[nH]c1NC(=S)Nc1ccc(C)cc1Cl	0.562µM*	0.581µM*	15.9%	?	0.379µM*	0.398µM*
COC(=O)N/N=C\c1ccccc1OC/C=C/c1ccccc1	28.9%	?	.	?	16.9µM*	?
CCCOc1ncnc2c1[nH]c1ccc(C)cc12	?	?	.	?	1.2µM*	2.82µM*
CCc1nc(SCC(=O)N2CCC(C)CC2)c2c(=O)n(C)c(=O)n(C)c2n1	-2.7%	-5.0%	-12.6%	20.6µM*	-2.3%	-3.2%
O=C(N/N=C\c1ccc(OC(=O)c2ccco2)cc1)c1ccc(Cl)cc1	12.6%	19.9%	.	?	2.5%	7.1%
Cc1nnc2ccc(-c3cccc(NS(=O)(=O)c4cc(F)ccc4F)c3)nn12	0.7%	2.0%	.	7.7%	0.1%	-13.0%
S=C(Nc1ccc(Cl)cc1)N1CCN(Cc2ccccc2)CC1	2.4%	-3.3%	-10.2%	-3.3%	19µM*	-2.8%
O=C(CSc1nc(-c2ccccc2)[nH]c1-c1ccccc1)Nc1ccc2c(c1)OCCO2	.	.	-1.9%	.	9.53µM*	.
COc1ccc(CCNC(=O)c2ccc(CS(=O)(=O)Cc3cccc(C)c3)o2)cc1OC	-10.0%	-13.0%	.	23.1µM*	0.0%	-2.9%
O=C(O)c1ccccc1/C=N/NC(=O)c1cc(-c2ccco2)nc2ccccc12	13.5%	-1.5%	.	-0.2%	0.953µM*	-5.0%
CCCCn1c(SCc2ccc(C(=O)OC)o2)nc2cc(S(N)(=O)=O)ccc21	-18.1%	-8.0%	-35.2%	10.3µM*	-7.7%	-6.6%
SMILES	Rab9 promoter act	ELG1 genotoxic	SMN2 splice up	ELG1 repair inh	FLuc counter	NPC1 prom act
N#Cc1ccccc1OCC(=O)N1CCN(c2ccccc2F)CC1	.	.	-25.5%	.	-0.3%	.
COc1ccc(NC(=O)c2ccc3c(=O)n(-c4ccc(OC)cc4OC)c(=S)[nH]c3c2)c(OC)c1	-2.3%	-6.9%	-40.4%	?	-12.5%	-6.9%
O=C(c1ccco1)N1N=C(c2ccc3nccnc3c2)CC1c1ccccc1 (stereo not given)	16.5%	6.1%	0.5%	-8.1%	16.9µM*	-8.0%
Cc1ccc(C(=O)Nc2cccc(C(=O)N/N=C/c3ccc(O)cc3)c2)cc1	2µM*	11.7%	.	?	0.675µM*	1.41µM*
Fc1ccc2[nH]c3c(N4CCc5ccccc5C4)ncnc3c2c1	-31.3%	-4.5%	.	1.3µM*	-5.8%	-24.9%
O=C(OCc1ccc(F)cc1)c1ccc2ccccc2n1	-0.2%	3.1%	11.8%	8.1%	19µM*	1.0%
CC1=NOC(=O)/C1=C\c1ccc(-c2ccc(Br)cc2C(=O)O)o1	-3.4%	3.4%	.	20.6%	?	0.0%
COc1cccc(/C=N/NC(=O)C(C)n2nc(C)c([N+](=O)[O-])c2C)c1O (stereo not given)	-30.1%	?	?	16.7%	7.57µM*	-12.6%
CC(OC(=O)[C@@H](NC(=O)c1ccco1)C(C)C)C(=O)Nc1ncc(Cl)cc1Cl (stereo not given in full)	.	-2.1%	.	11.3%	.	.
CC(=O)Nc1ccc(NC(=O)c2ccccc2F)cc1	-5.5%[1.84 µM]	?	?	?	?	15.7%
CC(C)c1ccc(-c2nn(-c3ccccc3)cc2C(=O)NCC2CCCO2)cc1 (stereo not given)	-10.8%	-8.9%	.	?	-11.6%	1.7%
COc1ccc(NC(=O)Nc2cc(C)ccc2OC)cc1	-5.2%	20.6%	-9.7%	?	?	0.4%
CCOc1cc(/C=C/c2nc3ccccc3c(=O)[nH]2)ccc1O	?	?	.	28.9%	?	?
O=C(c1ccco1)N1CCN(c2ncnc3c2nnn3Cc2ccccc2Cl)CC1	-1.4%	-10.7%	-55.4%	23.1µM*	-5.1%	-3.3%
COc1cccc(NC(=O)CSc2nnc(-c3cc(C)n(-c4ccccc4)c3C)o2)c1	19.4%	15.2%	-42.5%	?	12µM*	21.3%
Cc1ccc(C2=N/C(=C\N(C)C)C(=O)O2)cc1	?	14.6µM*	15.8%	?	15.1µM*	?
COc1c(OC2OC(C(=O)O)C(O)C(O)C2O)cc(O)c2c(=O)cc(-c3ccccc3)oc12 (stereo not given)	-2.9%	-3.2%	-7.8%	16.2%	-1.5%	-0.9%
O=S(=O)(Nc1cccc(-c2ccc(N3CCCCC3)nn2)c1)c1ccc(F)cc1F	.	.	.	.	1.9µM*	.
CC1(C)CC(=O)C(N=Nc2ccc(F)cc2)=C(O)C1	21.4%	?	.	?	15.1µM*	-1.0%
Cc1cc(OCc2cc(C(=O)NCc3csc(C(C)C)n3)no2)cc(C)c1Cl	2.6%	-1.0%	.	3.7%	0.4%	-3.3%
COc1cccc(CNCC(O)(c2ccc(Cl)cc2)c2ccc(Cl)cc2)c1	-0.1%	-7.3%	-33.4%	?	-1.3%	4.2%
